Test results as given in PubChem BioAssay (NCI).
Compounds without any hit were thinned out: in the full panel of roughly 83,000, 20% have a hit.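 Treatment: one concentration, 48 hours, 96-well format. Scoring: percent growth, with anything below 10 considered active.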 The source made the active and inactive calls.

Columns and labels:
Test in all cases: NCI-60 one-dose screen, 48 h (100 = growth as untreated, 0 = no growth, -100 = all killed)
[1] = tested on: SK-MEL-2 melanoma; conditions: 10 µM unless noted
[2] = tested on: EKVX NSCLC; conditions: 10 µM
[3] = tested on: SN12C renal; conditions: 10 µM unless noted
[4] = tested on: UO-31 renal; conditions: 10 µM unless noted
[5] = tested on: TK-10 renal; conditions: 10 µM unless noted
[6] = tested on: ACHN renal; conditions: 10 µM unless noted
[7] = tested on: CAKI-1 renal; conditions: 10 µM unless noted
[8] = tested on: A498 renal; conditions: 10 µM unless noted
[9] = tested on: CCRF-CEM leukemia; conditions: 10 µM
[10] = tested on: MOLT-4 leukemia; conditions: 10 µM unless noted

Measured: growth

CC(=O)OCC1O[C@@H](OC(C)=O)[C@@H](NC(=O)NS(=O)(=O)c2ccccc2)C(OC(C)=O)[C@@H]1OC(C)=O (stereo not given in full)
inactive: [2] 96.4% | [3] 97.2% | [4] 90.9% | [5] 98.6% | [6] 104% | [7] 94.9% | [8] 71.9% | [9] 97% | [10] 98.6%
active: [1] -51.6%

Cc1ccc(C(=O)Nc2ccc(CN3CCN(C)CC3)c(C(F)(F)F)c2)cc1C#Cc1cnc(N)c2ccc(C#N)cc12
inactive: [1] 25.1% | [2] 53.4% | [3] 24.1% | [4] 14.3% | [5] 52.7% | [7] 33.6% | [8] 35.7%
active: [6] 9.19% | [9] 7.71% | [10] -8.2%

CC1(C)CC(=O)C2=C(C1)Oc1nc(N)c(C#N)c(N)c1C2c1ccc(F)cc1 (stereo not given)
inactive: [1] 107% | [2] 97.4% | [3] 107% | [4] 181% | [5] 72.8% | [6] 107% | [7] 92.3% | [8] 102% | [9] 118% | [10] 74.4%

CCC(C)C1NC(=O)C(CCCCN)NC(=O)C(CCCCN)NC(=O)C(CC(C)C)NC(=O)C(CCCCN)NC(=O)C(C(C)CC)NC(=O)C(C(C)C)NC(=O)C(C(C)CC)NC(=O)C(CCCCN)NC(=O)C(CCCCN)NC(=O)C(C)NC(=O)C(CCCCN)NC(=O)C(CC(C)C)NC1=O (stereo not given)
inactive: [1] 28.6% | [2] 13.5% | [3] 12.3% | [4] 14.6% | [5] 19.5% | [8] 21.8% | [9] 22% | [10] 22.2%
active: [6] 3.79% | [7] 6.74%

Nc1ncn([C@@H]2O[C@H](CO)[C@@H](O)C2(F)F)c(=O)n1
inactive: [1] 104% | [2] 86.1% | [3] 51.7% | [4] 39% | [5] 91.1% | [7] 27.9% | [8] 38% | [9] 23.7% | [10] 35.6%
active: [6] 7.28%

Cc1ccc(C(=O)Nc2ccc(CN3CCN(C)CC3)c(C(F)(F)F)c2)cc1C#Cc1cnc(N)c2ccc(F)cc12
active: [1] -56.2% | [2] -92.2% | [3] -90.8% | [4] -97.3% | [5] -84.5% | [6] -100% | [7] -58% | [8] -69.9% | [9] -58.7% | [10] -67.1%

N=c1c2c(=O)n3c(nc2nc2sc4ccc(Cl)cc4n12)-c1ccccc1Sc1ccccc1-3
active: [1] 7.77% | [2] 9.46% | [4] -5.37% | [7] 6.62% | [10] 8.17%
inactive: [3] 21.4% | [5] 47% | [6] 14.7% | [8] 47.1% | [9] 12.5%

Oc1ccccc1\C=N/N=C/C=C/c1ccccc1
inactive: [1] 92.7% | [2] 94.5% | [3] 88% | [4] 51.7% | [5] 130% | [6] 104% | [7] 96.7% | [8] 78% | [10] 55.3%
active: [9] 7.53%

C[C@H]1C[C@@H](n2cnc3c(N)nccc32)[C@H](O)[C@@H]1O
inactive: [1] 106% | [2] 96.3% | [3] 92.3% | [4] 167% | [5] 119% | [6] 101% | [7] 116% | [8] 120% | [9] 23.6% | [10] 65%

COc1ccc(OC)c(Cn2cc3c(c2-c2ccccc2)CCc2cnoc2-3)c1
inactive: [1] 74.2% | [2] 58.5% | [3] 73% | [4] 59% | [5] 86.1% | [6] 65.3% | [7] 28.9% | [8] 53.8% | [9] 48.7% | [10] 47%

COc1nc(OC)nc(-c2cc(-c3cc(OC)c(OC)c(OC)c3)no2)n1
inactive: [1] 108% | [2] 103% | [3] 94.6% | [4] 71.3% | [5] 101% | [6] 108% | [7] 96.1% | [8] 82.5% | [9] 91.3% | [10] 92.6%

CCCCCSc1ccc2nc(NC(=O)OCCC)sc2c1
inactive: [1] 51.7% | [2] 34.2% | [3] 57.4% | [4] 51.8% | [5] 70.1% | [6] 42.8% | [7] 32.4% | [8] 11.2% | [9] 20.3% | [10] 30.7%

COc1cc2c(cc1OC)C(Cc1cc(OC)c(OC)cc1[N+](=O)[O-])=NCC2
inactive: [1] 92.9% | [2] 92.8% | [3] 77.9% | [4] 66.9% | [5] 73.4% | [6] 85.2% | [7] 87.9% | [8] 56.4% | [9] 88.3% | [10] 92.4%

O=S(=O)(Cc1cccc2c(CS(=O)(=O)c3ccc(Cl)cc3)cccc12)c1ccc(Cl)cc1
inactive: [1] 98.8% | [2] 82.4% | [3] 98.6% | [4] 106% | [5] 113% | [6] 96.7% | [7] 73% | [8] 109% | [9] 90.7% | [10] 95.5%

COc1cc(OC)cc(-c2ccc(-c3ccc(C(=N)N)cc3)s2)c1
active: [1] -58.3% | [2] -83.6% | [3] -76.9% | [4] -78% | [5] -83.7% | [6] -90% | [7] -93.7% | [8] -92% | [9] -59.7% | [10] -48.8%

Cc1nc(NC(=O)NC2CCCCC2)sc1C(=O)NN
active: [5] -14.2%
inactive: [1] 21.7% | [2] 119% | [3] 106% | [4] 84% | [6] 97.8% | [7] 132% | [8] 118% | [9] 112% | [10] 116%

CC(=O)OC1CC2C3CCC4C[C@@H](NC(=O)C=C(C)C)CC[C@]4(C)C3CC[C@]2(C)[C@H]1C(C)N(C)C (stereo not given in full)
active: [1] 5.9% | [4] 8.5% | [7] -19.6% | [9] 0.674% | [10] -31.9%
inactive: [2] 29.3% | [3] 14.3% | [5] 48.4% | [6] 21.4% | [8] 33.2%

CC(=O)Nc1ccc(CC#N)cc1Br
inactive: [1] 106% | [2] 112% | [3] 107% | [4] 95% | [5] 96.4% | [6] 109% | [7] 96.5% | [8] 79.9% | [9] 107% | [10] 118%

CC(C)(C)OC(=O)N1C/C(=C\c2ccccc2)C(=O)/C(=C/c2ccccc2)C1
inactive: [1] 94.2% | [2] 97.7% | [3] 93.5% | [4] 71.9% | [5] 102% | [6] 106% | [7] 84.8% | [8] 101% | [9] 76.4% | [10] 71.8%

c1cc(C2CCCCC2)ccc1OCCCCCCN1CCNCC1
active: [6] -7.79% | [9] -51.7% | [10] -48.5%
inactive: [1] 87.8% | [2] 90.5% | [3] 59.1% | [4] 56.6% | [5] 57% | [7] 55.7% | [8] 61.5%

FC(F)(F)c1cccc(-c2[nH]ncc2-c2nnnn2-c2ccccc2)c1
inactive: [1] 78.3% | [2] 52.6% | [3] 65.5% | [4] 72.4% | [5] 65.5% | [6] 68.6% | [7] 69.4% | [8] 43.4% | [9] 53.5% | [10] 27.1%

COc1cc(/C=C/C(=O)c2ccc(F)cc2)ccc1OCCCCOc1cc2c(cc1OC)C(=O)N1CCCC1C=N2 (stereo not given)
active: [1] -24.6% | [2] 8.29% | [3] -48.1% | [4] -63% | [5] -16.9% | [6] -85.9% | [7] -14.2% | [8] 7.77% | [9] -30.3% | [10] -19.4%

COc1ccc(-n2nnnc2-c2cn[nH]c2C(F)(F)F)cc1
inactive: [1] 92.4% | [2] 90.3% | [3] 104% | [4] 92.9% | [5] 113% | [6] 99.3% | [7] 92.5% | [8] 83.2% | [9] 98.3% | [10] 79%

CCOP1(=O)CC(C)=C(Cl)C(P(=O)(O)O)C1 (stereo not given)
inactive: [1] 109% | [2] 102% | [3] 99.3% | [4] 42.5% | [5] 117% | [6] 101% | [7] 110% | [8] 113% | [10] 89.9%
active: [9] -35.6%
